From PubChem BioAssay come the findings set out here.

Assay [1] in a line: antimalarial activity against Dd2 strain (AID 2302;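 active = growth inhibition above 50% at the single 2 µM test dose, taken to imply half-maximal potency below 2 µM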;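 also: 0% = DMSO untreated growth and 100% = chloroquine plus artemisinin killed control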). The settings on record: P. falciparum Dd2 in RBCs, LDH growth readout, 72 h; at 2 µM; hits give high values.
Assay [2] in a line: human hepatoma cell viability loss – ATP luminescence, cytotoxicity control for P. falciparum antimalarial project, primary screen (AID 2303;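 active = inhibition above 50%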;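 also: 0% = DMSO wells and 100% = digitonin-killed cells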). As to conditions: HepG2 viability, 24-48 h, at 10 µM, hits give high values.
Assay [3] addresses L-lactate dehydrogenase (Plasmodium falciparum (isolate CDC / Honduras)) (UniProt Q27743). As to the kind of experiment: PfLDH activity inhibition – cell lysate, 3D7 strain, counter-screen for P. falciparum growth inhibition project (AID 2304).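 Also: 0% = vehicle and 100% = reference inhibitor.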 As to conditions: P. falciparum 3D7 crude extract, LDH APAD/NBT absorbance; at 2 µM; hits give high values.
Assay [4] in a line: inhibition of 3D7 malaria parasite growth – strain 3D7 (AID 2306).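 Also: 0% = DMSO wells and 100% = chloroquine plus artemisinin control wells.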 The settings on record: P. falciparum 3D7 erythrocytic growth, LDH absorbance, 72 h; at 2 µM; hits give high values.
In assay [5] the target is Calcium-dependent protein kinase 1 (Plasmodium falciparum (isolate 3D7)) (UniProt P62344). As to the kind of experiment: PfCDPK1 kinase inhibitors, biochemical, TCAMS library (AID 1159585; cut-off not given, nearly all actives have IC50 up to about 0.98 µM;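 also: inhibitors leave more ATP so luminescence rises with inhibition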). As to conditions: recombinant PfCDPK1, Kinase-Glo ATP depletion luminescence. A general note: In Kinase-Glo more light means more ATP remaining.
Chain of Calcium-dependent protein kinase 1 (Plasmodium falciparum (isolate 3D7)) (P62344 whole entry, looked up): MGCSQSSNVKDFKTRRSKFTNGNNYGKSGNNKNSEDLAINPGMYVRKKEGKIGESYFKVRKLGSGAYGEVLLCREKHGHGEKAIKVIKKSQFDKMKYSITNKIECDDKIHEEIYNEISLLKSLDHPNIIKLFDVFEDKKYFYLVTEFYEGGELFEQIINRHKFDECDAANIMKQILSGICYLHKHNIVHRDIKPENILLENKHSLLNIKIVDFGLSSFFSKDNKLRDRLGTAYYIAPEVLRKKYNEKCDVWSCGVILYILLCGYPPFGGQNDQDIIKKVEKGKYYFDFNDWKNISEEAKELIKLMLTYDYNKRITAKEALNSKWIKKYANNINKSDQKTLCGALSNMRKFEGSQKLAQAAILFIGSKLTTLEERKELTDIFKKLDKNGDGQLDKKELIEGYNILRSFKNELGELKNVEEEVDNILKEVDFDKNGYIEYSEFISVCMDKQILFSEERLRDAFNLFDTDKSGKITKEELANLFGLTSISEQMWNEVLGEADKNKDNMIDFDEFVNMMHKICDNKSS
The target of assay [6] is Plasmodium falciparum protein kinase 6 (PK6, PF3D7_1337100) (UniProt Q8IDW1). As to the kind of experiment: PfPK6 kinase inhibitors, biochemical, TCAMS library (AID 1159586). As to conditions: recombinant PfPK6, Kinase-Glo ATP depletion luminescence.
Chain of Plasmodium falciparum protein kinase 6 (PK6, PF3D7_1337100) (Q8IDW1 1-305): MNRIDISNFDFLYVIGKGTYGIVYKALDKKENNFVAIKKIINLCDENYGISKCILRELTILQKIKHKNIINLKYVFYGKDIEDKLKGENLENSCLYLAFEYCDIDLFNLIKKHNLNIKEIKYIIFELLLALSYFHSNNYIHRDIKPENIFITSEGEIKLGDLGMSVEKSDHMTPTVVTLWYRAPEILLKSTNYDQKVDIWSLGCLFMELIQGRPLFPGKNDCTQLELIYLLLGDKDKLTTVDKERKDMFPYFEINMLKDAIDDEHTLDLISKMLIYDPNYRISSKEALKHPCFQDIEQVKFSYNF
In assay [7] the target is Protein kinase 7 (PK7), Plasmodium falciparum 3D7 (PF3D7_0213400) (UniProt Q7YTF7). As to the kind of experiment: inhibition of Plasmodium PK7 catalytic activity – biochemical, TCAMS antimalarial set, Kinase-Glo luminescence (AID 1159587). As to conditions: recombinant PfPK7, Kinase-Glo ATP depletion luminescence.
Chain of Protein kinase 7 (PK7), Plasmodium falciparum 3D7 (PF3D7_0213400) (Q7YTF7 1-343): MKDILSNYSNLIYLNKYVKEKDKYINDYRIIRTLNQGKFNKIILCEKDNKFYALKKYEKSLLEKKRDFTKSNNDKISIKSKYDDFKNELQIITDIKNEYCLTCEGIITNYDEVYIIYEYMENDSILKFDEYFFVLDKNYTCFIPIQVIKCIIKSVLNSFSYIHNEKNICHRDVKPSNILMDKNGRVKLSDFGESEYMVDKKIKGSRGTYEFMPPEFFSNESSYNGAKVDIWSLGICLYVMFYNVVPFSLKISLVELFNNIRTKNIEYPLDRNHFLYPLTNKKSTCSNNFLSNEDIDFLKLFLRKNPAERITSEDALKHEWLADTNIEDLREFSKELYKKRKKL
Assay [8] deals with Calcium-dependent protein kinase 4 (Plasmodium falciparum (isolate 3D7)) (UniProt Q8IBS5). As to the kind of experiment: PfCDPK4 kinase inhibitors, biochemical, TCAMS library (AID 1159588; cut-off not given, nearly all actives have IC50 up to about 0.91 µM). The settings on record: recombinant PfCDPK4, Kinase-Glo ATP depletion luminescence.
Chain of Calcium-dependent protein kinase 4 (Plasmodium falciparum (isolate 3D7)) (Q8IBS5 whole entry, looked up): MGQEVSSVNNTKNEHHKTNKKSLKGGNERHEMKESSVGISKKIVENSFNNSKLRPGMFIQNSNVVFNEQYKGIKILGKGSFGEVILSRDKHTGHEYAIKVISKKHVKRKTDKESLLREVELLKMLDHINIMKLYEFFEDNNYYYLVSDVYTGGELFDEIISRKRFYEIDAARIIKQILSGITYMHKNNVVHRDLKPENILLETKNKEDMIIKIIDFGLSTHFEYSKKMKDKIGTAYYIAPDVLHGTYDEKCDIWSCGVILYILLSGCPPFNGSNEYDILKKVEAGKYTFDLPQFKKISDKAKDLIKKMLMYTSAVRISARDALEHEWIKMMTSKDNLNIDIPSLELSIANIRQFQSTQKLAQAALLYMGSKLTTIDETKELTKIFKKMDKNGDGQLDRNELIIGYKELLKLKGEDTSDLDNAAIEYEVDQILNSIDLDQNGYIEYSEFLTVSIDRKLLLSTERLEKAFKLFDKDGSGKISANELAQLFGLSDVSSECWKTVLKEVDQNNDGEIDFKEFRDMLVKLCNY

Values without a mark were called inactive. For some of these results: Potency and affinity values are given separately. Calls of active or inactive are those of the source. Unless noted, no rule for the calls is given here.

Chain of L-lactate dehydrogenase (Plasmodium falciparum (isolate CDC / Honduras)) (Q27743 whole entry, looked up): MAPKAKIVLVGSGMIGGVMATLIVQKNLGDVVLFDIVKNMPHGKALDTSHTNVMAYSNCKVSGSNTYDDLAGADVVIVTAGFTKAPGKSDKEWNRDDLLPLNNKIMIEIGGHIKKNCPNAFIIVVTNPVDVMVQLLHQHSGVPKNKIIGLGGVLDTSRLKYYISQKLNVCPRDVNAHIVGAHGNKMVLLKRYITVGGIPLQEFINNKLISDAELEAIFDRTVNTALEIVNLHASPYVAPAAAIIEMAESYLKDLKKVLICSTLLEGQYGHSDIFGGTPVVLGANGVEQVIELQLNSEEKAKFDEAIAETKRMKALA

Broadly, the inhibition is the relative decrease from the control value, in per cent. On to `CCC(=O)Nc1ccc(Nc2nc(C)cc(N3CCCC3)n2)cc1`, for which the growth inhibition in assay [1] is 2%; in assay [4], 91% (active). Also, the figures for the inhibition in assay [2] and in assay [3] were 34% and -2%, respectively. The outcome in assay [5], in assay [6], in assay [7] and in assay [8] was inactive.

For the molecule `CC(C)Cc1cn(-c2nc(C(=N)N)cs2)c2cc(Cl)ccc12`, the growth inhibition was 98% (active) in assay [1] and 100% (active) in assay [4]. Moreover, the inhibition in assay [2] was 98% (active); in assay [3], -1%. The outcome in assay [5], in assay [6], in assay [7] and in assay [8] was inactive.

For `CCCCCCCN1CC[C@@H](CCCc2ccnc3ccc(OCCN4CCOCC4)cc23)[C@@H](CC)C1`, the values for the growth inhibition in assay [1] and in assay [4] were 3% and 89% (active), respectively. For the same molecule, the inhibition in assay [2] is 14%; in assay [3] it was 0%. Moreover, the outcome in assay [5], in assay [6], in assay [7] and in assay [8] was inactive.

Turning to `COc1ccc2ncc(C)c(CCN3CCC(NCc4ccc5c(n4)NC(=O)CS5)CC3)c2c1`, the growth inhibition was 53% (active) in assay [1] and 100% (active) in assay [4]. Also, the inhibition in assay [2] is 14%; in assay [3], -4%. In addition, the result in assay [5], in assay [6], in assay [7] and in assay [8] was inactive.

As to `Nc1c2c(nc3ccc(C(=O)Nc4ccccc4)cc13)CCCC2`, the growth inhibition was 78% (active) in assay [1] and 100% (active) in assay [4]. The inhibition is 20% in assay [2] and -3% in assay [3]. For the same molecule, the outcome in assay [5], in assay [6], in assay [7] and in assay [8] was inactive.

As for `O=C(/C=C/c1ccc(Cl)c(Cl)c1)NCCCCCN1CCC(NC(=O)Nc2cc(Cl)ccc2Cl)CC1`, the growth inhibition in assay [1] is 31%; in assay [4], 99% (active). In addition, the inhibition in assay [2] was 99% (active); in assay [3], 0%. For the same molecule, the result in assay [5], in assay [6], in assay [7] and in assay [8] was inactive.

Consider `CCCc1cc(NCc2ccncc2)nc(Nc2ccc(F)cc2)n1`, for which the growth inhibition in assay [1] is 6%; in assay [4], 90% (active). Moreover, the inhibition is 9% in assay [2] and -7% in assay [3]. In addition, the outcome in assay [5], in assay [6], in assay [7] and in assay [8] was inactive.

For `COc1ccc2nccc([C@@H](O)CN3CCC(NC(=O)/C=C/c4ccc5ccccc5n4)CC3)c2c1`, the growth inhibition in assay [1] was 9%; in assay [4] it was 91% (active). For the same molecule, the inhibition in assay [2] is 12%; in assay [3] it was 1%. Further, the outcome in assay [5], in assay [6], in assay [7] and in assay [8] was inactive.

With `COc1c(CNCCCCCCNCc2c(OC)c(OC)c3ccccc3c2OC)c(OC)c2ccccc2c1OC`, the growth inhibition was 98% (active) in assay [1] and 96% (active) in assay [4]. The inhibition in assay [2] is 100% (active); in assay [3], -2%. For the same molecule, the outcome in assay [5], in assay [6], in assay [7] and in assay [8] was inactive.

With `O=C(/C=C/c1ccsc1)N1CCC(CCN2CCC(c3c[nH]c4ccccc34)CC2)CC1`, the results for the growth inhibition in assay [1] and in assay [4] were 24% and 88% (active), respectively. In addition, the figures for the inhibition in assay [2] and in assay [3] were 37% and 4%, respectively. Further, the result in assay [5], in assay [6], in assay [7] and in assay [8] was inactive.

With `Cc1[nH]c(C)c(-c2ccc(Oc3ccc(O)cc3)cc2)c(=O)c1Cl`, the values for the growth inhibition in assay [1] and in assay [4] were 87% (active) and 91% (active), respectively. The inhibition in assay [2] is -2%; in assay [3], -3%. For the same molecule, the result in assay [5], in assay [6], in assay [7] and in assay [8] was inactive.

`Cc1ccc(NC(=O)Cc2noc(CC3CCCN3C(=O)N[C@@H](C)c3ccccc3)n2)cc1` (stereo not given in full): the growth inhibition in assay [1] is 90% (active); in assay [4], 95% (active). Moreover, the inhibition in assay [2] is 1%; in assay [3], -1%. Moreover, the result in assay [5], in assay [6], in assay [7] and in assay [8] was inactive.

Consider `CCCCCCCN(CCCCCCC)CCCC(=O)Nc1ccnc2ccc(OC)cc12`, for which the growth inhibition in assay [1] was 98% (active); in assay [4], 100% (active). Further, the results for the inhibition in assay [2] and in assay [3] were 43% and -5%, respectively. In addition, the outcome in assay [5], in assay [6], in assay [7] and in assay [8] was inactive.

With `O=C(Nc1ccc(C(F)(F)F)cc1)NC1CCN(c2ccnc3ccccc23)CC1`, the growth inhibition is 62% (active) in assay [1] and 103% (active) in assay [4]. The results for the inhibition in assay [2] and in assay [3] were 46% and -2%, respectively. The outcome in assay [5], in assay [6], in assay [7] and in assay [8] was inactive.

Take `CCOC(=O)C1CCN(CCOc2cc(NC(=O)/C=C/c3ccccc3Cl)ccc2Br)CC1`: the growth inhibition was 29% in assay [1] and 87% (active) in assay [4]. Further, the inhibition is 6% in assay [2] and -2% in assay [3]. The result in assay [5], in assay [6], in assay [7] and in assay [8] was inactive.

On to `CCCCCc1cnc2nc(N)nc(N)c2c1C`, for which the growth inhibition in assay [1] is 23%; in assay [4], 96% (active). Also, the values for the inhibition in assay [2] and in assay [3] were 64% (active) and -3%, respectively. Besides, the result in assay [5], in assay [6], in assay [7] and in assay [8] was inactive.

Consider `Cc1nc(-c2nc(N3CCOCC3)ncc2-c2ccsc2)sc1C`, for which the growth inhibition in assay [1] is 75% (active); in assay [4] it was 89% (active). Further, the inhibition in assay [2] was 5%; in assay [3], -7%. The outcome in assay [5], in assay [6], in assay [7] and in assay [8] was inactive.

Regarding `Cc1cc(-c2cccc(CNC3CCN(C)CC3)c2)ccc1S(=O)(=O)NCc1ccccc1`, the growth inhibition was 90% (active) in assay [1] and 99% (active) in assay [4]. Further, the inhibition in assay [2] is 53% (active); in assay [3] it was 4%. Moreover, the result in assay [5], in assay [6], in assay [7] and in assay [8] was inactive.

Consider `O=C1CSc2ccc(CNC3CCN(CCc4c(Cl)cnc5ccc(F)cc45)CC3)nc2N1`, for which the figures for the growth inhibition in assay [1] and in assay [4] were 52% (active) and 98% (active), respectively. Also, the inhibition was 21% in assay [2] and -2% in assay [3]. Further, the outcome in assay [5], in assay [6], in assay [7] and in assay [8] was inactive.

In the case of `O=C(c1ccc(-c2cnc3[nH]cc(-c4ccc(C(=O)N5CCOCC5)cc4)c3c2)cc1)N1CCOCC1`, the growth inhibition in assay [1] was -3%; in assay [4], 91% (active). Moreover, the results for the inhibition in assay [2] and in assay [3] were 19% and -4%, respectively. The outcome in assay [5], in assay [6], in assay [7] and in assay [8] was inactive.
